Screening results (PubChem BioAssay)
Hits are enriched below; roughly 17% of the tested compounds scored in any of these assays.
TDP1 block – blocks human tyrosyl-DNA phosphodiesterase 1; recombinant TDP1, AlphaScreen DNA substrate cleavage; Potency, µM (titrated, usually from 130 µM), usual class: inhibitors; 350,000 tested, 0.28% active; AID 485290; also: nearly all actives have a fitted effect of over 40% in size
Target sequence (Q9NUW8 whole entry, looked up): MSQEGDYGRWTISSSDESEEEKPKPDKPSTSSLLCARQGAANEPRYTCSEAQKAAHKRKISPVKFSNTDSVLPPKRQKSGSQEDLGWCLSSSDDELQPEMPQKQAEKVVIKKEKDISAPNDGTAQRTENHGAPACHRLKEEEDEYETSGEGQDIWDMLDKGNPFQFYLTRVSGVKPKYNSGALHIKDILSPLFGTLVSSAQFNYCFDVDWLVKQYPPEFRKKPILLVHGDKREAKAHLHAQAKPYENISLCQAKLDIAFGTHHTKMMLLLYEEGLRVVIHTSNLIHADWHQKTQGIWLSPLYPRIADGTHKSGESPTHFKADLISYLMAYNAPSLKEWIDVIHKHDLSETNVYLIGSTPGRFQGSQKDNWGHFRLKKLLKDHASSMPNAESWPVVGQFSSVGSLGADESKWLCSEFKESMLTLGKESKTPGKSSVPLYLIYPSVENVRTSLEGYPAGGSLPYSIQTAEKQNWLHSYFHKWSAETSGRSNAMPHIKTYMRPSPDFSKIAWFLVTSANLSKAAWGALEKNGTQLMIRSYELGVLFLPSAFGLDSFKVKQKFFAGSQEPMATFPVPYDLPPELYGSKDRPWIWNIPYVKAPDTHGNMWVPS
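AlphaScreen read-out: signal falls as enzyme removes the 3' tyrosine-FITC from a 5'-biotinylated DNA oligo (15 nM, 5 min, RT). Enzyme was E. coli-made recombinant Tdp1 at 1 nM, exposed to compound for 15 min beforehand; beads 10 ug/ml, 10 min.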
ClpP mod – qHTS Assay for Activators of ClpP; purified B. subtilis ClpP, FRET peptide cleavage, 20 min; Potency, µM (doses to about 57.5 µM); ATP-dependent Clp protease proteolytic subunit (Bacillus subtilis (strain 168)), P80244; 340,000 tested, 1.9% active; active = well fitted falling curve with a large enough effect; inconclusive = small, poorly fitted or top-dose-only effect; inactive = no such curve, though single readings can be large or run the other way; also: the source files actives as falling curves though it sought activators and does not explain the sign; nearly all actives have a fitted effect of over 65% in size
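FRET quenching reversal measured ClpP activation: 10 microg/mL B. subtilis ClpP at pH 8 with the FRET-FV decapeptide, read at 430 nm after 320 nm excitation. The 20-min minus 0-min signal was scaled between DMSO/no-enzyme wells and ADEP (5.8 microM final).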
TDP1 cell noCPT – qHTS for Inhibitors of human tyrosyl-DNA phosphodiesterase 1 (TDP1): qHTS in cells in absence of CPT. DT40 Tdp1-/- hTDP1 cells, no CPT, ATP luminescence, 48 h. Potency, µM (doses to about 46.2 µM), usual class: inhibitors. 420,000 tested, 15% active; also: nearly all actives have a fitted effect of over 55% in size
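No-CPT arm: Tdp1-/-;hTDP1 DT40 cells (400/well) plus compounds, incubated ≥48 hr at 37 °C. Readout CellTiter-Glo luminescence.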
TDP1 cell CPT – growth inhibition of DT40 Tdp1-/-;hTDP1 cells with camptothecin (screen for TDP1 inhibitors); 420,000 tested, 12% active; Potency, µM (series often up to 46.2 µM), most hits filed as inhibitors; chicken DT40 Tdp1-/-;hTDP1 cells + 20 nM CPT, ATP luminescence, 48 h; also: nearly all actives have a fitted effect of over 55% in size
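Cell growth measured by CellTiter-Glo luminescence after a minimum 48 h, 37 C compound exposure with 20 nM CPT in Tdp1-knockout DT40 cells stably expressing hTDP1, seeded 400/well; qHTS titration format.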
Numbers stand for hits; - = inactive; ? = inconclusive; . = no result shown; [ ] = another dose, or the depositor's remark. Unless noted, calls follow the shape of the dose curve; as a rule, active = well fitted curve in the direction sought with a large enough effect; inconclusive = small, poorly fitted or top-dose-only effect, or another doubt; inactive = no such curve, though single readings can be large; an effect the other way counts as inactive or inconclusive.

SMILES	TDP1 block	ClpP mod	TDP1 cell noCPT	TDP1 cell CPT
Cc1ccc(-c2ccnc(-n3ncc(C(=O)NC[C@@H]4CCCN5CCCC[C@H]45)c3C3CC3)n2)o1	.	.	-	-
CCC(CC)C(=O)N(C)c1c(C)nc2c(OCCC3CCCCC3)cccn12	.	-	5.17µM	7.31µM
Cn1nc(C(=O)NNC(=O)Cc2ccc(S(=O)(=O)N3CCOCC3)s2)c2ccccc2c1=O	.	-	-	-
COc1ccc(C(=O)N2C=Cc3ccccc3C2C#N)cc1 (centres undefined)	.	-	-	-
COc1ccc(CNC(=O)Cn2c(=O)n(CCC(=O)N3CCCCC3)c(=O)c3sccc32)cc1	-	-	?	-
NC(=NCCc1c[nH]c2ccccc12)NS(=O)(=O)c1ccc2ccccc2c1	-	-	5.2µM	4.6µM
O=C(Nc1ccc2c(c1)N(C1CCCC1)C(=O)c1ccccc1S2)c1ccccc1	-	-	12µM	?
CCN1C/C(=C/c2cccs2)c2nc3ccccc3c(C(=O)O)c2C1	-	.	-	-
CC1=CC(C)(C)n2c(O)c(N=NC(N)=S)c3cc(C)cc1c32	-	-	-	-
Cc1oc2c(CN(C)C)c(O)ccc2c(=O)c1-c1cscn1	-	25.1µM	-	-
N#Cc1cccc(NC(=O)CNc2cc(S(=O)(=O)N3CCOCC3)ccc2N2CCCC2)c1	-	.	23.1µM	?
Nc1nc(Sc2ccc(C(F)(F)F)cc2[N+](=O)[O-])n[nH]1	-	-	-	-
COc1cc(OC)cc(-c2sc3ccc(OC)cc3c2C#CC2(N)CCCCC2)c1	-	-	15µM	?
CCOC(=O)C1=CN(Cc2cccc(F)c2)S(=O)(=O)NC1c1ccc(F)c(Cl)c1 (centres undefined)	-	-	?	?
COc1cc(/C=N/N2CCN(C3c4ccccc4-c4ccccc43)CC2)cc(OC)c1O	-	-	?	?
CCOC(=O)c1c(C)oc2c(F)c(F)c(F)c(F)c2c1=O	-	-	21µM	16µM
CCc1nnc2c(NCc3cccc(OC)c3)nc3ccccc3n12	-[12.3 µM]	-	?	-
O=S(=O)(c1ccccc1)N1N=C(c2cccs2)CC1c1cccc(O)c1 (centres undefined)	-	-	16µM	?
CCC(=O)O[C@@H]1[C@H](C)O[C@H](O[C@H]2[C@@H](N(C)C)[C@H](O)[C@@H](O[C@@H]3[C@@H](CC=O)C[C@@H](C)[C@@H](O)/C=C\C=C/C[C@@H](C)OC(=O)C[C@@H](OC(=O)CC)[C@H]3OC)O[C@H]2C)C[C@]1(C)O	-	.	.	.
Cc1ccc(C(=O)N2CCN(c3ccc([N+](=O)[O-])c(N4CCOCC4)c3)CC2)cc1	-	-	?	29µM
Cc1ccc(C(C)NC(=S)NCc2ccc(F)cc2)c(C)c1 (centres undefined)	-	-	16µM	21µM
O=C(CSc1nnnn1C1CC2C=CC1C2)Nc1ccc(C(=O)O)cc1 (centres undefined)	-	-	-	-
COc1ccc(Cn2cc(CN3CC(N4CCN(C5CCN(C)CC5)CC4)CS3(=O)=O)nn2)cc1 (centres undefined)	.	-	-	-
O=C(NC1CCCC1)C(c1cccnc1)N(CCc1ccccc1)C(=O)c1ccco1 (centres undefined)	-	.	-	-
COC(=O)c1ccc(OCC2c3cc(OC)c(OC)cc3CCN2C(=O)c2ccco2)cc1 (centres undefined)	-	-	21µM	23µM
SMILES	TDP1 block	ClpP mod	TDP1 cell noCPT	TDP1 cell CPT
Cc1ccc(S(=O)(=O)N2CCC(=O)N(C(COCc3cccc(C(F)(F)F)c3)Cc3ccccc3)CC2)cc1 (centres undefined)	-	-	21µM	?
O=C(O)c1cccc(N2CCCC2)c1	-	28µM	-	-
Cc1csc2nc(COc3ccccc3NC(=O)c3ccco3)cc(=O)n12	-	-	?	-
CC(=O)OC[C@H]1O[C@@H](ON=C(C)C)[C@H](OC(C)=O)[C@@H](OC(C)=O)[C@H]1OC(C)=O	-[21 µM]	.	.	.
O=C(NNC(=O)c1ccccc1O)c1cccc(Br)c1	.	-	?	?
N#Cc1ccc(-c2nc3ccccc3nc2-c2ccccc2)cc1C#N	-	-	18.4µM	?
COc1cc(NC(=O)CN2CCN(c3ccccc3O)CC2)c(C)cc1[N+](=O)[O-]	-	-	?	11.6µM
O=C(c1ccccc1)c1ccc(C(=O)N2CCN(c3ccccc3O)CC2)cc1	.	-	12µM	26µM
O=C(C1CCC(CNS(=O)(=O)c2ccc(Br)s2)CC1)N1CCN(c2ccccc2Cl)CC1 (centres undefined)	-[12.3 µM]	-	8.2µM	9.2µM
O=C(Nc1ncnc2c1ncn2[C@@H]1O[C@@H]2COP(=O)(O)O[C@H]2[C@H]1O)c1ccccc1	-	.	.	.
Cc1nc2cnc(N(C)C)nc2n(C)c1=O	.	.	-	-
C=CCN1C2=NCCCN2c2ccccc21	-	-	-	-
COc1cc(-c2nnn(CC(=O)Nc3ccc(OC(F)(F)F)cc3)n2)cc(OC)c1OC	-	-	7.31µM	20.6µM
Cc1ccccc1OCc1nnc(SCc2nc3ccccc3c(=O)[nH]2)n1C	-	.	-	-
COc1ccc(-c2cc(C(F)F)n3ncc(C(=O)N4CCc5ccccc54)c3n2)cc1	-	-	2.1µM	3.7µM
Cc1nc(C(F)(F)F)ccc1C(=O)N1CCC1(C)C(=O)NCc1ccc(Cl)cc1 (centres undefined)	.	-	?	-
CCN(CC)c1ccc(NC(=O)CN2CCN(c3ccc(F)cc3)CC2)cc1	-	-	?	?
O=C(c1ccc(F)cc1)C1CCN(C(=S)NCC2CCCO2)CC1 (centres undefined)	-	-	-	-
O=C(Cn1cnc2ccccc2c1=O)c1cccs1	-	-	?	-
CCCCN(C)S(=O)(=O)c1cc(-c2nnc3c4ccccc4c(C)nn23)ccc1C	-	-	7.31µM	3.66µM
CCC/C(=C1/c2ccccc2C(=O)N1c1ccccc1)c1ccc2[nH]ccc2c1	-	-	16.4µM	16.4µM
CC1CCCN(C2=C(NS(=O)(=O)c3ccc(Br)cc3)C(=O)c3ccccc3C2=O)C1 (centres undefined)	.	.	11.6µM	?
CC(C)=C1CCC(C)CC1=O (centres undefined)	-	.	.	.
COc1ccc(NC(=O)CN(c2ccccc2F)S(=O)(=O)c2ccc(C)cc2)cc1	.	-	?	-
O=C1OC(c2ccccc2)(N(Nc2ccccc2)c2ccccc2)c2ccccc21 (centres undefined)	.	-	23µM	?
SMILES	TDP1 block	ClpP mod	TDP1 cell noCPT	TDP1 cell CPT
Cc1cccc(N2CCN(C(=O)CSCc3c(C)noc3C)CC2)c1C	-	-	7.3µM	21µM
CCCn1c(SCC(=O)N(C)C2CCS(=O)(=O)C2)nc2sc3c(c2c1=O)CCC3 (centres undefined)	-	-	?	?
CCC1([N+](=O)[O-])COC(C=Cc2ccccc2)OC1 (centres undefined)	.	.	-	?
O=C(Cn1cnnn1)Nc1ccccc1Cc1ccccc1	-	28µM	-	-
CC(C)(C)c1nn2cnnc2n(/N=C/c2ccc(O)cc2)c1=O	-	7.08µM	-	-
COC(=O)c1ccccc1NC(=S)N(Cc1ccc2c(c1)OCO2)Cc1cc2ccc(OC)cc2[nH]c1=O	-	-	?	-
